Experimental data: PubChem BioAssay AID1779 (Sanford-Burnham Center for Chemical Genomics, 2009)
Among all 290,000 compounds or so, about 160 (0.055%) were called active. Rule as the data show it: active = inhibition above about 50%; inactive = the rest. The sample as a whole holds a higher share of actives than the screen did.

target: Tyrosine-protein phosphatase non-receptor type 22 (Homo sapiens) (UniProt Q9Y2R2); test: inhibitors of LYP phosphatase, biochemical, fluorescence intensity, uHTS (AID 1779); details: recombinant LYP phosphatase, at 11.5 µM, hits give high values;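 also: plate controls were vehicle with enzyme for no effect and no enzyme for full effect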
Sequence (Q9Y2R2 whole entry, looked up): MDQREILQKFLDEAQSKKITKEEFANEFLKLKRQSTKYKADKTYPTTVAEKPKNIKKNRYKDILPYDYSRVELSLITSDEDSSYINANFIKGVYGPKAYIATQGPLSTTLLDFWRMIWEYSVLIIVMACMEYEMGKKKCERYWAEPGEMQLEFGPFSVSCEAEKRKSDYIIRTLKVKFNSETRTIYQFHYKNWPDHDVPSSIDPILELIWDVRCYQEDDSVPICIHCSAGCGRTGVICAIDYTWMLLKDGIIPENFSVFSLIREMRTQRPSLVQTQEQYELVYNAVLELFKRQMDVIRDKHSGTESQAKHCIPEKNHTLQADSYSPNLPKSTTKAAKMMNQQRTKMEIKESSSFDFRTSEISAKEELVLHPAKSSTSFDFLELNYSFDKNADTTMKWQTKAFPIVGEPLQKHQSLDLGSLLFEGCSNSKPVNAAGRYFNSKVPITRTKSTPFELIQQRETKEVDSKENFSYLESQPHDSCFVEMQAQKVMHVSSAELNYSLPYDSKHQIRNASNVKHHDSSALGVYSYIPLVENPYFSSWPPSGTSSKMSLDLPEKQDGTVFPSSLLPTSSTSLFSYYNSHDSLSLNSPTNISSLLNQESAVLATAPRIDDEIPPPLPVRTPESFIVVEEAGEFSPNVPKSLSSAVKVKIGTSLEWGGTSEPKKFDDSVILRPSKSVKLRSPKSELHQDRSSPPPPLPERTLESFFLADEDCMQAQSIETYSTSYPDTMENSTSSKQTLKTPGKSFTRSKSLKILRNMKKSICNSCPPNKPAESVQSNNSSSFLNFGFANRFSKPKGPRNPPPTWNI

**Q.** For CSc1nsc(SCC(=O)Nc2cccc(NC(C)=O)c2)n1, which inhibition is on record?
**A.** Its inhibition is -3.8% (inactive).

**Q.** Which inhibition does the source give for COc1ccc(C(=O)Nc2cccc(C(=O)N3CCCC3)c2)cc1 here?
**A.** Its inhibition is -7.1% (inactive).

**Q.** For Cc1noc(NS(=O)(=O)c2ccc(NC(=O)c3nn(-c4ccccc4)ccc3=O)cc2)c1C, which inhibition is on record?
**A.** Its inhibition is 53.3% (active).

**Q.** Which inhibition does the source give for CN1CCN(c2ccccc2NC(=O)Cc2ccc(Cl)cc2)CC1 here?
**A.** The inhibition was -9.1% (inactive).

**Q.** With CCOC(=O)c1sc2nc3c(SCCC(=O)O)cc(C(=O)c4cc(OC)ccc4O)cn3c(=O)c2c1C as the compound, how does the inhibition read?
**A.** The inhibition was 53.3% (active).

**Q.** For C=CCN(CC=C)C(=S)NC(=O)/C=C/c1ccccc1, which inhibition is on record?
**A.** Its inhibition is 2.6% (inactive).

**Q.** With COC(=O)C1CCN(c2ccc([N+](=O)[O-])cc2)CC1 as the compound, how does the inhibition read?
**A.** The inhibition was -2.8% (inactive).

**Q.** With Cc1cc2oc(=O)cc(CN(C)Cc3ccccc3F)c2cc1Cl as the compound, how does the inhibition read?
**A.** Its inhibition is -0.7% (inactive).

**Q.** How did the inhibition turn out when CC(=O)Nn1c(COc2ccccc2C)nc2ccccc2c1=O was run?
**A.** Its inhibition is -4.5% (inactive).

**Q.** With COc1ccc(C2CC(c3cccs3)=NN2C(=O)CSc2nncn2C)cc1OC (centres undefined) as the compound, how does the inhibition read?
**A.** The inhibition was 7.7% (inactive).

**Q.** Which inhibition does the source give for O=C1C=C(NCc2ccccc2)CCC1 here?
**A.** The inhibition was -5.3% (inactive).

**Q.** With CC1=N/C(=C/c2ccco2)C(=O)O1 as the compound, how does the inhibition read?
**A.** The inhibition was -3.8% (inactive).

**Q.** How did the inhibition turn out when CSc1ccccc1NC(=O)CSc1nnc(Cc2ccccc2)o1 was run?
**A.** The inhibition was -12.7% (inactive).

**Q.** Which inhibition does the source give for Cc1nn(Cc2cccc(C(=O)NC34CC5CC(CC(C5)C3)C4)c2)c(C)c1Br here?
**A.** The inhibition was 94.4% (active).

**Q.** How did the inhibition turn out when O=C(Nc1nccs1)c1ccc(S(=O)(=O)c2ccccc2)cc1 was run?
**A.** Its inhibition is -4.6% (inactive).

**Q.** With Cc1ccc(C(=O)N/N=C\c2cccs2)cn1 as the compound, how does the inhibition read?
**A.** Its inhibition is 1.2% (inactive).

**Q.** How did the inhibition turn out when Cc1occc1C(=O)NNS(=O)(=O)c1ccc([N+](=O)[O-])cc1 was run?
**A.** The inhibition was -10.5% (inactive).

**Q.** Which inhibition does the source give for CCOC(=O)C(C(=O)NCC1CCCO1)C1CCCCC1 (centres undefined) here?
**A.** The inhibition was -4.2% (inactive).

**Q.** CCN(CC(=O)N1CCOCC1)S(=O)(=O)c1ccc2ccccc2c1 was tested. Which inhibition did it give?
**A.** The inhibition was -8.1% (inactive).

**Q.** With CCCC(=O)NC(=S)Nc1ccccc1F as the compound, how does the inhibition read?
**A.** The inhibition was -10.5% (inactive).

**Q.** Which inhibition does the source give for CCSc1nnc(NC(=O)C2CCCCC2)s1 here?
**A.** The inhibition was -4.2% (inactive).

**Q.** With Cc1cc(NC(=O)c2cc(-c3ccc(C)s3)nc3ccccc23)no1 as the compound, how does the inhibition read?
**A.** Its inhibition is -4.3% (inactive).

**Q.** COc1ccc(C(=O)N2CCN(C(=O)c3ccncc3)CC2)cc1 was tested. Which inhibition did it give?
**A.** The inhibition was -9.1% (inactive).

**Q.** For Cc1occc1C(=O)NNS(=O)(=O)c1ccc(Cl)cc1, which inhibition is on record?
**A.** The inhibition was 71.2% (active).

**Q.** For CC(=O)Nc1ccc(NC(=O)C2C3C=CC(C3)C2C(=O)O)cc1 (centres undefined), which inhibition is on record?
**A.** Its inhibition is -6.4% (inactive).

**Q.** Cc1nnc(SCc2cccs2)[nH]c1=O was tested. Which inhibition did it give?
**A.** Its inhibition is -5.9% (inactive).

**Q.** How did the inhibition turn out when CSc1nc(-c2ccc(Cl)cc2)nn1C(=O)c1ccco1 was run?
**A.** Its inhibition is 77.2% (active).

**Q.** With CCn1cc(Br)c(C(=O)NC(=S)Nc2ccc(C(=O)OC)cc2)n1 as the compound, how does the inhibition read?
**A.** The inhibition was 65.2% (active).

**Q.** How did the inhibition turn out when Nc1ccc2nc3c(=O)[nH]c(=S)[nH]c3nc2c1 was run?
**A.** The inhibition was 58.3% (active).

**Q.** With COc1cc(/C=N/NC(=O)c2ccc(O)cc2)ccc1OCC(=O)Nc1cccc([N+](=O)[O-])c1 as the compound, how does the inhibition read?
**A.** The inhibition was -5.1% (inactive).

**Q.** With O=C(c1cccs1)N1CCCC1 as the compound, how does the inhibition read?
**A.** Its inhibition is -12% (inactive).

**Q.** For CC(=O)NNc1ncnc2c1cnn2-c1ccccc1, which inhibition is on record?
**A.** Its inhibition is 1.3% (inactive).

**Q.** With CCNS(=O)(=O)c1cc(S(C)(=O)=O)ccc1Cl as the compound, how does the inhibition read?
**A.** The inhibition was 85.1% (active).

**Q.** CSc1nsc(SCC(=O)Nc2cccc(C(C)=O)c2)n1 was tested. Which inhibition did it give?
**A.** Its inhibition is 52.6% (active).

**Q.** Which inhibition does the source give for O=C(NC1CCN(Cc2ccccc2)CC1)C1CCCN(c2nnc(-n3cccc3)s2)C1 (centres undefined) here?
**A.** The inhibition was -1.4% (inactive).

**Q.** How did the inhibition turn out when O=C(Nc1ccc2nc(-c3ccco3)c(-c3ccco3)nc2c1)N1CCCCCC1 was run?
**A.** Its inhibition is 17.4% (inactive).

**Q.** Which inhibition does the source give for O=C(O)C1CCC(N2C(=O)c3c(Cl)c(Cl)c(Cl)c(Cl)c3C2=O)CC1 (centres undefined) here?
**A.** The inhibition was 94.2% (active).

**Q.** How did the inhibition turn out when N#C/C(=C\c1ccccc1OCc1ccc(C(=O)O)cc1)c1ccccc1 was run?
**A.** The inhibition was -4.4% (inactive).

**Q.** With CCCCOc1ccc(N(CC(=O)NC(C)C)C(=O)CCC(=O)Nc2ccccn2)cc1 as the compound, how does the inhibition read?
**A.** The inhibition was -3.4% (inactive).

**Q.** With Cn1cccc1Cc1nnc(SCC(=O)Nc2ccccc2F)n1-c1ccc(F)cc1 as the compound, how does the inhibition read?
**A.** The inhibition was 8.3% (inactive).

**Q.** C=CCOc1ccc2cccc(/C=N/NC(=O)c3cc4cc([N+](=O)[O-])ccc4s3)c2c1 was tested. Which inhibition did it give?
**A.** Its inhibition is -4.5% (inactive).

**Q.** Which inhibition does the source give for CS(=O)(=O)N1CCc2ccc(NC(=O)C3CCCO3)cc2C1 (centres undefined) here?
**A.** The inhibition was 73.9% (active).

**Q.** For CCC1CCCCN1CCCNC(=O)c1ccc(CS(=O)(=O)Cc2ccc(Cl)cc2)o1 (centres undefined), which inhibition is on record?
**A.** The inhibition was -7.2% (inactive).

**Q.** Which inhibition does the source give for Cn1c(N)c(C(=O)COC(=O)CCc2ccccc2)c(=O)n(C)c1=O here?
**A.** The inhibition was -4.8% (inactive).

**Q.** For Cn1nc(-c2ccc(Cl)cc2)nc2c(=O)n(C)c(=O)nc1-2, which inhibition is on record?
**A.** Its inhibition is -0.7% (inactive).

**Q.** With COc1cc(CC(NC(C)=O)C(=O)NC2CCN(c3nc(C)cc(C)c3C#N)CC2)cc(OC)c1 (centres undefined) as the compound, how does the inhibition read?
**A.** The inhibition was -2.6% (inactive).

**Q.** How did the inhibition turn out when CCCc1cc(C(=O)NC2CCCN(Cc3ccccc3F)C2)no1 (centres undefined) was run?
**A.** Its inhibition is -1.5% (inactive).

**Q.** For Cc1ccc(-n2cc(CN3CCN(C(=O)c4ncn[nH]4)CC3)c(-c3ccc(F)cc3)n2)cc1, which inhibition is on record?
**A.** Its inhibition is -3.9% (inactive).

**Q.** Cc1ccc2c(c1)N(C(=O)CCC(=O)NCc1ccccc1)CC(C)O2 (centres undefined) was tested. Which inhibition did it give?
**A.** The inhibition was -6.7% (inactive).

**Q.** Which inhibition does the source give for COc1cccc(N(C(=O)Cn2nnc(-c3ccc(Cl)cc3)n2)C(C(=O)NCC2CCCO2)c2ccc(C)cc2)c1 (centres undefined) here?
**A.** The inhibition was -1.9% (inactive).

**Q.** How did the inhibition turn out when COc1ccc(CNC(=O)c2cc(-c3cc(C)ccc3O)n[nH]2)cc1 was run?
**A.** Its inhibition is -3.7% (inactive).

**Q.** For CCn1ncc(/C=N\NC(=O)COc2cc(C)cc(C)c2)c1C, which inhibition is on record?
**A.** Its inhibition is -3.6% (inactive).

**Q.** For O=C(CCCN1C(=O)/C(=C/c2cccs2)SC1=S)Nc1cc([N+](=O)[O-])ccc1O, which inhibition is on record?
**A.** The inhibition was -12.6% (inactive).

**Q.** With Cc1cc(C)cc(OCC(=O)N/N=C\c2cn(C)nc2C)c1 as the compound, how does the inhibition read?
**A.** The inhibition was 76.1% (active).

**Q.** For Cn1c(SCC(=O)N2CCN(c3ccccc3)CC2)nnc1-c1ccccc1, which inhibition is on record?
**A.** The inhibition was -8.4% (inactive).

**Q.** For O=C(N/N=C/c1ccccn1)c1ccccc1, which inhibition is on record?
**A.** Its inhibition is 2.8% (inactive).

**Q.** For Cc1ccc(N2CCN(CCCN3C(=O)C4CCCN4C3=O)CC2)cc1 (centres undefined), which inhibition is on record?
**A.** The inhibition was 1.4% (inactive).

**Q.** COc1ccc(NC(=O)CS(=O)CC(=O)NCC2OCCc3ccccc32)cc1 (centres undefined) was tested. Which inhibition did it give?
**A.** Its inhibition is -5.2% (inactive).

**Q.** With CC(C)=NOCc1ccc(-c2cn([C@@H]3COC[C@H]3O)nn2)cc1 as the compound, how does the inhibition read?
**A.** Its inhibition is -2.9% (inactive).

**Q.** For CC12CCC(=O)N1c1ccccc1C(=O)N2c1ccccc1 (centres undefined), which inhibition is on record?
**A.** The inhibition was 66.6% (active).

**Q.** How did the inhibition turn out when CCC(=O)Nc1ccc2nc3c(=O)[nH]c(=S)[nH]c3nc2c1 was run?
**A.** The inhibition was -5.4% (inactive).

**Q.** O=C(CCN1C(=O)C2CC=C(Cl)CC2C1=O)NCc1ccccc1 (centres undefined) was tested. Which inhibition did it give?
**A.** Its inhibition is -1.9% (inactive).

**Q.** With COc1ccc(S(=O)(=O)N2CCCCCC2)cc1C(=O)OCc1c(C)noc1C as the compound, how does the inhibition read?
**A.** Its inhibition is 50.5% (active).

**Q.** How did the inhibition turn out when COC(=O)c1[nH]c2ccccc2c1NC(=O)c1ccccc1F was run?
**A.** The inhibition was -5.7% (inactive).
